Laboratory results: PubChem BioAssay AID1159580 (chemical genetic matrix, 2015)
“And” between values parts separate entries of the source, which are not always exact repeats. Equal entries are not always repeated. The whole screen tested about 5,500 compounds, of which about 2,000 (36%) were called active. Another 18% or so got no clear call; they are omitted. Rule as the data show it: active = normalized growth mostly below about 0.91 (no sharp cut-off); inconclusive = no clear call, values can overlap the other calls; inactive = mostly above about 0.92. This is one part of the list.

Assay: chemical genetic growth profiling, strain panel (AID 1159580);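 also: tested at 20 µM; growth read once vehicle control cultures reached saturation at 30 °C; 1 = growth at the plate median or of vehicle wells; lower values mean less growth of the strain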
Settings: S. cerevisiae deletion strains, growth OD

Measured: normalized growth

O=C(O)c1cc(O)c(O)c(O)c1
inactive: locus YAL021C, strain ccr4, hits give low values 1.05 | locus YAL026C, strain drs2, hits give low values 1.03 | locus YAL030W, strain snc1, hits give low values 1.02 | locus YBL061C, strain skt5, hits give low values 1.03 | locus YBR009C, strain hhf1, hits give low values 1.02 | locus YBR021W, strain FUR4, hits give low values 1.03 | locus YBR023C, strain chs3, hits give low values 1.04 | locus YBR171W, strain sec66, hits give low values 1.03 | locus YBR229C, strain ROT2, hits give low values 1.03 | locus YBR231C, strain swc5, hits give low values 1.01 | locus YBR279W, strain paf1, hits give low values 1.02 | locus YCL011C, strain gbp2, hits give low values 1.02 | locus YCL016C, strain dcc1, hits give low values 1.04 | locus YCL029C, strain bik1, hits give low values 1.07 | locus YCL069W, strain vba3, hits give low values 1.01 | locus YCR088W, strain abp1, hits give low values 1.02 | locus YDL005C, strain med2, hits give low values 1.02 | locus YDL035C, strain GPR1, hits give low values 1.07 | locus YDL040C, strain nat1, hits give low values 1.02 | locus YDL074C, strain BRE1, hits give low values 1.14 | locus YDL101C, strain DUN1, hits give low values 1.03 | locus YDL185W, strain tfp1, hits give low values 1.03 | locus YDL192W, strain arf1, hits give low values 1.03 | locus YDR001C, strain nth1, hits give low values 1.01 | locus YDR069C, strain doa4, hits give low values 1.01 | locus YDR101C, strain arx1, hits give low values 0.996 | locus YDR137W, strain rgp1, hits give low values 1.13 | locus YDR150W, strain NUM1, hits give low values 1.03 | locus YDR159W, strain sac3, hits give low values 0.987 | locus YDR162C, strain NBP2, hits give low values 1.04 | locus YDR195W, strain ref2 0.996 | locus YDR297W, strain sur2, hits give low values 1.02 | locus YDR318W, strain mcm21, hits give low values 1.04 | locus YDR334W, strain swr1, hits give low values 1.04 | locus YDR335W, strain msn5, hits give low values 1.02 | locus YDR388W, hits give low values 1.02 | locus YDR392W, strain spt3, hits give low values 0.993 | locus YDR502C, strain sam2, hits give low values 1.04 | locus YEL003W, strain gim4, hits give low values 0.996 | locus YEL037C, strain rad23, hits give low values 1.02 | locus YEL061C, strain CIN8 (second series), hits give low values 1.02 | locus YEL061C, strain CIN8, hits give low values 1.03 | locus YER015W, strain faa2, hits give low values 1 | locus YER016W, strain bim1, hits give low values 1.04 | locus YER110C, hits give low values 1.02 | locus YER111C, strain swi4, hits give low values 1.02 | locus YER155C, strain BEM2 (second series), hits give low values 1.08 | locus YER155C, strain BEM2, hits give low values 1.03 | locus YER167W, strain BCK2, hits give low values 1.03 | locus YFR010W, strain ubp6, hits give low values 0.998 | locus YGL078C, strain dbp3, hits give low values 1.03 | locus YGL086W, strain mad1, hits give low values 1.03 | locus YGL167C, strain pmr1, hits give low values 1.02 | locus YGL173C, strain kem1, hits give low values 0.994 | locus YGL227W, strain vid30, hits give low values 1.02 | locus YGL240W, strain doc1, hits give low values 1.01 | locus YGL248W, strain PDE1, hits give low values 1.08 | locus YGL253W, strain hxk2, hits give low values 1.03 | locus YGR078C, strain PAC10, hits give low values 1.04 | locus YGR135W, strain pre9, hits give low values 1.07 | locus YGR252W, strain gcn5, hits give low values 1.07 | locus YHR013C, strain ard1, hits give low values 1.04 | locus YHR027C, strain rpn1, hits give low values 1.01 | locus YHR030C, strain SLT2, hits give low values 0.966 | locus YHR079C, strain IRE1 (second series), hits give low values 1.03 | locus YHR079C, strain IRE1, hits give low values 0.969 | locus YHR094C, strain hxt1, hits give low values 1.02 | locus YHR129C, strain ARP1, hits give low values 1.05 | locus YHR142W, strain chs7, hits give low values 1.03 | locus YHR200W, strain rpn10, hits give low values 1.02 | locus YIL066C, strain RNR3, hits give low values 1.05 | locus YIL073C, strain SPO22, hits give low values 1.23 | locus YIL125W, strain kgd1, hits give low values 1.02 | locus YIR030C, strain dcg1, hits give low values 1.05 | locus YJL092W, strain hpr5, hits give low values 1.03 | locus YJL095W, strain BCK1 (second series), hits give low values 1.03 | locus YJL095W, strain BCK1, hits give low values 1.12 and 0.981 | locus YJL115W, strain asf1, hits give low values 1.02 | locus YJL129C, strain trk1, hits give low values 1.08 | locus YJL134W, strain LCB3, hits give low values 1.03 | locus YJL154C, strain vps35, hits give low values 1.03 | locus YJL164C, strain tpk1, hits give low values 1.01 | locus YJL166W, strain qcr8, hits give low values 1.04 | locus YJL168C, strain set2, hits give low values 1.02 | locus YJL187C, strain SWE1 (second series), hits give low values 1.07
